Reference: the supplement of paper PMC10105736
Unmarked numbers belong to inactive results.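 The calls were made as follows: active = MAPPIT score above the 99th percentile of random reference set scores in the same batch; inactive = at or below it.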

Assays:
Assay in all cases: MAPPIT interaction score (arbitrary units); higher = stronger binary interaction signal, active = hit call of the paper
CG2852 = conditions: pair source set: Lit-BM-16
CG2199 = conditions: MAPPIT configuration: N-N; pair source set: Curagen_low_conf
Paics = conditions: MAPPIT configuration: N-N; pair source set: DPIM
CG1971 = conditions: MAPPIT configuration: N-N; pair source set: Curagen_high_conf
CG9986 = conditions: MAPPIT configuration: N-N; pair source set: Curagen_low_conf
Mdr49 = conditions: MAPPIT configuration: N-N; pair source set: Lit-BS-16
PAN3 = conditions: MAPPIT configuration: N-N; pair source set: Curagen_low_conf
CG30349 = conditions: MAPPIT configuration: N-N; pair source set: Curagen_low_conf
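Also: HEK293T cells with Epo stimulation, STAT-responsive firefly luciferase reporter, fold induction versus unstimulated cells divided by the larger fold induction of two negative controls lacking either bait or prey.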

B1: Pdi (protein)
chain: MKFLICALFLAASYVAASAEAEVKVEEGVLVATVDNFKQLIADNEFVLVEFYAPWCGHCKALAPEYAKAAQQLAEKESPIKLAKVDATVEGELAEQYAVRGYPTLKFFRSGSPVEYSGGRQAADIIAWVTKKTGPPAKDLTSVADAEQFLKDNEIAIIGFFKDLESEEAKTFTKVANALDSFVFGVSSNADVIAKYEAKDNGVVLFKPFDDKKSVFEGELNEENLKKFAQVQSLPLIVDFNHESASKIFGGSIKSHLLFFVSREGGHIEKYVDPLKEIAKKYRDDILFVTISSDEEDHTRIFEFFGMNKEEVPTIRLIKLEEDMAKYKPESDDLSAETIEAFLKKFLDGKLKQHLLSQELPEDWDKNPVKVLVSSNFESVALDKSKSVLVEFYAPWCGHCKQLAPIYDQLAEKYKDNEDIVIAKMDSTANELESIKISSFPTIKYFRKEDNKVIDFNLDRTLDDFVKFLDANGEVADSEPVEETEEEEEAPKKDEL
- MAPPIT interaction score (CG2852; MAPPIT configuration: N-C): -0.281
- MAPPIT interaction score (CG2852; MAPPIT configuration: N-N): 1.74

B2: Hel25E (protein)
chain: MADNDDLLDYEDEEQTETTAVENQEAPKKDVKGTYVSIHSSGFRDFLLKPEILRAIVDCGFEHPSEVQHECIPQAVLGMDILCQAKSGMGKTAVFVLATLQQLEPSDNNTCHVLVMCHTRELAFQISKEYERFSKYMPTVKVAVFFGGMAIQKDEETLKSGTPHIVVGTPGRILALIRNKKLNLKLLKHFVLDECDKMLEQLDMRRDVQEIFRSTPHGKQVMMFSATLSKDIRPVCKKFMQDPMEVYVDDEAKLTLHGLQQHYVNLKENEKNKKLFELLDVLEFNQVVIFVKSVQRCVALSQLLTEQNFPAIGIHRGMTQEERLNRYQQFKDFQKRILVATNLFGRGMDIERVNIVFNYDMPEDSDTYLHRVARAGRFGTKGLAITFVSDENDAKILNEVQDRFDVNISELPEEIDLSTYIEGR
- MAPPIT interaction score (CG2199): -0.422
- MAPPIT interaction score (Paics): 1.6

B3: CG2678 (protein)
chain: MMHSAKNVCRTCMDETGTLVDIFANVRDPVLDEPEMSLSHILARCTERPVKRGDLLPQFICVSCVLAVQNAFRFKWQSEQSYQHFFRVLNQSGAPENQVHLAACNGDKNQIINQKMQLKSDRQQDTQQMTKTQKPDDDLSQKQTLQAKLQEGNIDGPPESFTLHPRKRTCRTEEQADMIPKEATRSTKMICDADGYYNCPHCSKRFCSQTQLRTHITDLCNRCPYCPRTYMQKSNLKRHLRNHLSKPAHKCFHCSKAFMRKDHLKRHLRTHDSDGPLSCSQCSAVFIEHVQLEIHRREHKQRPGSSKSESTKDPDSDDSDQAQDLKPKWTKNTFNGTCSIPPMLKPKPICDICQKKFSSVYALKRHMLTHNRQHHLKKCTYCSEEFKTEKHLKRHERGHMGDLFRCEFCSLVFVDVNYLRKHKKRIHSNNVIAM
- MAPPIT interaction score (CG1971): -0.147
- MAPPIT interaction score (CG9986): -0.191
- MAPPIT interaction score (Mdr49): -0.0532
- MAPPIT interaction score (PAN3): -0.0312

B4: kdn (protein)
chain: MSLYRISARKLSEAQKLPNVGAYVRMIAADGKSLRDVLAAKVPQEQERVKNFRKQHGATKMGETTIDMMYGGMRGIKALVTETSVLDADEGIRFRGLSIPECQKVLPAADGGTEPLPEGLFWLLLTGEVPTKSQVQQLSREWAERAALPQHVVTMLNNMPTTLHPMSQFAAAVTALNHDSKFAKAYSDGVHKSKYWEYVYEDSMDLIAKLPVVAATIYCNTYRGGKGSRSIDSSLDWSANFVKMLGYDNAPFTELMRLYLTIHSDHEGGNVSAHTVHLVGSALSDPYLSFAAGLNGLAGPLHGLANQEVLVWLRKLQKEAGNNPSEEQLKEYIWKTLKSGQVVPGYGHAVLRKTDPRYTCQREFALKHLPEDETFQLVSKIYKVVPPILTETGKVKNPWPNVDAHSGVLLQYYGMKEMNYYTVLFGVSRALGVLASLVWDRALGLPIERPKSFSTDLLVKMVQK
- MAPPIT interaction score (CG30349): 0.214
